Reference: PubChem BioAssay (NCI)
About 79,000 compounds went through this panel and 15% of them were active in at least one assay; those are over-represented in the sample as a whole. Calls of active or inactive are those of the source. Rule as the data show it: active = growth inhibition above about 70%; inactive = the rest.

Experiments:
[1] = NCI Yeast Anticancer Drug Screen. Data for the wt1 strain (AID 149);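 also: 0% = growth of vehicle-treated wt1 cultures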; conditions: S. cerevisiae wt1 strain (SPY 50644) growth inhibition, active compounds read high
Outline: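 Readout: yeast growth inhibition, normalised to vehicle controls, in the wt1 strain exposed to test compounds.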

[2] = NCI Yeast Anticancer Drug Screen. Data for the rad50EPP+ strain (AID 151);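 also: 0% = growth of vehicle-treated control cultures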; conditions: S. cerevisiae rad50 mutant strain, active compounds read high
Outline: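 Genetically defined yeast (rad50EPP+, DNA damage repair alteration) is grown with compound, and inhibition of growth is expressed relative to vehicle-treated controls.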

[3] = NCI Yeast Anticancer Drug Screen. Data for the mgt1 strain (AID 153); conditions: S. cerevisiae mgt1 mutant growth inhibition, active compounds read high
Outline: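 In the mgt1 strain, test compounds were added and growth inhibition was determined relative to vehicle-treated controls.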

[4] = NCI Yeast Anticancer Drug Screen. Data for the rad50 strain (AID 155);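 also: 0% = growth of vehicle-only cultures of the same strain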; conditions: S. cerevisiae rad50 strain growth inhibition, active compounds read high
Outline: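 Compounds were tested on a yeast strain with an engineered DNA damage repair alteration; the reported value is growth inhibition normalised to vehicle treatment.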

[5] = NCI Yeast Anticancer Drug Screen. Data for the mec2-1 strain (AID 157); conditions: S. cerevisiae mec2-1 strain, active compounds read high
Outline: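 Each compound was tested on mec2-1 yeast, a strain altered in DNA damage repair or cell cycle control. Growth inhibition is reported relative to vehicle.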

[6] = NCI Yeast Anticancer Drug Screen. Data for the rad14 strain (AID 159);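 also: 0% = growth of vehicle-treated control cultures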; conditions: S. cerevisiae rad14 strain growth inhibition, active compounds read high
Outline: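 Compound-treated yeast with a defined DNA-repair lesion; growth inhibition normalised to vehicle-treated cultures.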

[7] = NCI Yeast Anticancer Drug Screen. Data for the sgs1 mgt1 strain (AID 161);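 also: 0% = growth of cultures given vehicle only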; conditions: S. cerevisiae sgs1 mgt1 strain, active compounds read high
Outline: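 Inhibition of yeast growth, normalised to vehicle-treated controls, is reported for a strain bearing genetic alterations in DNA damage repair.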

[8] = NCI Yeast Anticancer Drug Screen. Data for the CLN2oe strain (AID 163);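 also: 0% = growth of vehicle-only control cultures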; conditions: S. cerevisiae CLN2oe strain, active compounds read high
Outline: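 First, the altered yeast strain was treated with each compound; second, its growth was measured; finally, inhibition was derived by comparison with vehicle controls.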

[9] = NCI Yeast Anticancer Drug Screen. Data for the cln2 rad14 strain (AID 165);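 also: 0% = growth equal to vehicle treated cultures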; conditions: S. cerevisiae cln2 rad14 strain, active compounds read high
Outline: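 Test compounds were added to cln2 rad14 yeast cultures; inhibition of growth was then determined by comparison with vehicle treatment.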

[10] = NCI Yeast Anticancer Drug Screen. Data for the bub3 strain (AID 167); conditions: S. cerevisiae bub3 mutant strain, active compounds read high
Outline: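 Growth of a checkpoint-deficient yeast mutant is measured after compound exposure. Values represent inhibition relative to vehicle.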

[11] = NCI Yeast Anticancer Drug Screen. Data for the wt2 strain (AID 169);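 also: 0% = growth of vehicle-treated yeast cultures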; conditions: S. cerevisiae wt2 strain growth inhibition, active compounds read high
Outline: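 The panel's yeast strains carry defined changes in DNA repair or cell cycle genes. Each strain is grown with compound, and growth loss is scored relative to vehicle.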

[12] = NCI Yeast Anticancer Drug Screen. Data for the sgs1 strain (AID 173);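 also: 0% = growth of vehicle-only control cultures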; conditions: S. cerevisiae sgs1 mutant, active compounds read high
Outline: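 Vehicle-treated cultures served as reference for growth inhibition of a yeast strain altered in DNA damage repair or cell cycle control after compound exposure.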

[13] = NCI Yeast Anticancer Drug Screen. Data for the mlh1 rad18 strain (AID 175); conditions: S. cerevisiae mlh1 rad18 strain growth inhibition, active compounds read high
Outline: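 Inhibition values reflect reduced growth of mutant yeast versus vehicle-treated controls following compound exposure; the mutations affect DNA damage repair.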

[14] = NCI Yeast Anticancer Drug Screen. Data for the rad18 strain (AID 177); conditions: S. cerevisiae rad18 mutant growth inhibition, active compounds read high
Outline: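 Steps: expose repair-mutant yeast to compound; measure growth; express as inhibition relative to vehicle control.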

[15] = NCI Yeast Anticancer Drug Screen. Data for the mlh1 strain (AID 171);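 also: 0% = growth of vehicle-treated control cultures of the same strain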; conditions: S. cerevisiae mlh1 strain growth inhibition, active compounds read high
Outline: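 Inhibition values reflect reduced yeast growth in the presence of compound, referenced to vehicle controls, using a strain chosen for its alteration in DNA repair or cell cycle control.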

[16] = at 5.0 µM (retest, dose inferred, filed as 0.5)
[17] = at 50.0 µM (retest, dose inferred, filed as 5.0)

Measured: growth inhibition

CCC(C)/C(C)=N/NC(N)=O (stereo unspecified)
active: [13]; [17] 76%
inactive: [1]; at 1.2 µM 0% | [1]; at 3.7 µM 2% | [1]; at 11.0 µM 3% | [1]; at 33.0 µM 3% | [1]; at 100.0 µM 1% | [2]; at 1.2 µM -5% | [2]; at 3.7 µM -1% | [2]; at 11.0 µM -3% | [2]; at 33.0 µM -9% | [2]; at 100.0 µM -14% | [3]; at 1.2 µM 0% | [3]; at 3.7 µM -2% | [3]; at 11.0 µM 1% | [3]; at 33.0 µM 14% | [3]; at 100.0 µM 1% | [4]; at 1.2 µM 2% | [4]; at 3.7 µM 0% | [4]; [16] -7% | [4]; at 11.0 µM 0% | [4]; at 33.0 µM 0% | [4]; [17] 30% | [4]; at 50.0 µM 58.2% | [4]; at 100.0 µM 0% | [5]; at 1.2 µM -1% | [5]; at 3.7 µM 2% | [5]; [16] -3% | [5]; at 11.0 µM -1% | [5]; at 33.0 µM -3% | [5]; [17] -2% | [5]; at 50.0 µM 18.1% | [5]; at 100.0 µM 1% | [6]; at 1.2 µM -2% | [6]; at 3.7 µM 0% | [6]; at 11.0 µM 1% | [6]; at 33.0 µM 0% | [6]; at 100.0 µM 0% | [7]; [16] 5% | [7]; [17] 48% | [7]; at 50.0 µM 36.9% | [8]; at 1.2 µM -7% | [8]; at 3.7 µM 0% | [8]; at 11.0 µM 0% | [8]; at 33.0 µM -6% | [8]; at 100.0 µM -5% | [9]; [16] 5% | [9]; [17] 12% | [9]; at 50.0 µM 22.5% | [10]; at 1.2 µM -2% | [10]; at 3.7 µM -2% | [10]; [16] 8% | [10]; at 11.0 µM 0% | [10]; at 33.0 µM -3% | [10]; [17] 43% | [10]; at 50.0 µM 25% | [10]; at 100.0 µM -10% | [11]; at 1.2 µM 1% | [11]; at 3.7 µM 2% | [11]; at 11.0 µM 3% | [11]; at 33.0 µM 4% | [11]; at 100.0 µM 2% | [12]; at 1.2 µM 0% | [12]; at 3.7 µM 4% | [12]; at 11.0 µM 3% | [12]; at 33.0 µM 3% | [12]; at 100.0 µM 2% | [13]; [16] 1% | [13]; at 50.0 µM 68% | [14]; at 1.2 µM 1% | [14]; at 3.7 µM 0% | [14]; at 11.0 µM -7% | [14]; at 33.0 µM 3% | [14]; at 100.0 µM 5%

O=C(Nn1c(-c2ccccc2)nc2ccccc2c1=O)c1ccc(Cl)cc1
active: [1]; at 100.0 µM 96% | [3]; at 100.0 µM 94% | [4]; at 33.0 µM 70% | [4]; at 100.0 µM 95% | [5]; at 100.0 µM 93% | [6]; at 33.0 µM 76% | [6]; at 100.0 µM 91% | [8]; at 100.0 µM 94% | [10]; at 11.0 µM 72% | [10]; at 33.0 µM 93% | [10]; at 100.0 µM 95% | [11]; at 100.0 µM 95% | [15]; at 100.0 µM 95% | [12]; at 33.0 µM 78% | [12]; at 100.0 µM 96% | [13]; at 50.0 µM 71.9% | [14]; at 33.0 µM 70% | [14]; at 100.0 µM 95%
inactive: [1]; at 1.2 µM 23% | [1]; at 3.7 µM 15% | [1]; at 11.0 µM 17% | [1]; at 33.0 µM 54% | [2]; at 1.2 µM -1% | [2]; at 3.7 µM -11% | [2]; at 11.0 µM -2% | [2]; at 33.0 µM 16% | [2]; at 100.0 µM 27% | [3]; at 1.2 µM -4% | [3]; at 3.7 µM -19% | [3]; at 11.0 µM -17% | [3]; at 33.0 µM 50% | [4]; at 1.2 µM 26% | [4]; at 3.7 µM 9% | [4]; [16] -24% | [4]; at 11.0 µM 31% | [4]; [17] 68% | [4]; at 50.0 µM 66.5% | [5]; at 1.2 µM -15% | [5]; at 3.7 µM -24% | [5]; [16] -3% | [5]; at 11.0 µM -1% | [5]; at 33.0 µM 28% | [5]; [17] 9% | [5]; at 50.0 µM 36.4% | [6]; at 1.2 µM -11% | [6]; at 3.7 µM -5% | [6]; at 11.0 µM -15% | [7]; [16] 0% | [7]; [17] 24% | [7]; at 50.0 µM 56.5% | [8]; at 1.2 µM 12% | [8]; at 3.7 µM -8% | [8]; at 11.0 µM -23% | [8]; at 33.0 µM 12% | [9]; [16] -20% | [9]; [17] 16% | [9]; at 50.0 µM 49.5% | [10]; at 1.2 µM 43% | [10]; at 3.7 µM 52% | [10]; [16] -19% | [10]; [17] 68% | [10]; at 50.0 µM 68.7% | [11]; at 1.2 µM 5% | [11]; at 3.7 µM 6% | [11]; at 11.0 µM 5% | [11]; at 33.0 µM 51% | [15]; at 1.2 µM 5% | [15]; at 3.7 µM 1% | [15]; at 11.0 µM 26% | [15]; at 33.0 µM 69% | [12]; at 1.2 µM 23% | [12]; at 3.7 µM 19% | [12]; at 11.0 µM 33% | [13]; [16] -46% | [13]; [17] 68% | [14]; at 1.2 µM -2% | [14]; at 3.7 µM -2% | [14]; at 11.0 µM 13%

Cc1ccnc(NS(=O)(=O)c2ccc(Nc3c4ccccc4nc4ccccc34)cc2)n1
active: [1]; at 100.0 µM 76% | [2]; at 33.0 µM 73% | [2]; at 100.0 µM 74% | [3]; at 100.0 µM 84% | [4]; at 3.7 µM 79% | [4]; [16] 77% | [4]; at 11.0 µM 90% | [4]; at 33.0 µM 91% | [4]; [17] 90% | [4]; at 50.0 µM 84.8% | [4]; at 100.0 µM 88% | [5]; at 33.0 µM 76% | [5]; [17] 77% | [5]; at 50.0 µM 71.2%
inactive: [1]; at 1.2 µM 14% | [1]; at 3.7 µM 20% | [1]; at 11.0 µM 21% | [1]; at 33.0 µM 48% | [2]; at 1.2 µM 30% | [2]; at 3.7 µM 41% | [2]; at 11.0 µM 64% | [3]; at 1.2 µM 37% | [3]; at 3.7 µM 33% | [3]; at 11.0 µM 54% | [3]; at 33.0 µM 66% | [4]; at 1.2 µM 50% | [5]; at 1.2 µM 18% | [5]; at 3.7 µM 32% | [5]; [16] 15% | [5]; at 11.0 µM 45%
